# Laboratory results taken from publication PMC7862700, “An all-to-all approach to the identification of sequence-specific readers for epigenetic DNA modifications on cytosine”.
# Columns and labels:
# Experiment in all cases: DAPPL (digital affinity profiling via proximity ligation, sequencing); 10 mM Tris-HCl pH 7.5, 50 mM NaCl, 1 mM DTT, 4% glycerol, room temperature, 30 min; GST-TFs on glutathione beads, 16-mer random dsDNA library, 0.1% formaldehyde crosslink after washing; high values mean tight binding
# FLI1 = biological target: T1, FLI1 (Homo sapiens, UniProt Q01543 1-452); conditions: protein: recombinant; tags: N-terminal GST; dsDNA, one strand shown
# T1 sequence: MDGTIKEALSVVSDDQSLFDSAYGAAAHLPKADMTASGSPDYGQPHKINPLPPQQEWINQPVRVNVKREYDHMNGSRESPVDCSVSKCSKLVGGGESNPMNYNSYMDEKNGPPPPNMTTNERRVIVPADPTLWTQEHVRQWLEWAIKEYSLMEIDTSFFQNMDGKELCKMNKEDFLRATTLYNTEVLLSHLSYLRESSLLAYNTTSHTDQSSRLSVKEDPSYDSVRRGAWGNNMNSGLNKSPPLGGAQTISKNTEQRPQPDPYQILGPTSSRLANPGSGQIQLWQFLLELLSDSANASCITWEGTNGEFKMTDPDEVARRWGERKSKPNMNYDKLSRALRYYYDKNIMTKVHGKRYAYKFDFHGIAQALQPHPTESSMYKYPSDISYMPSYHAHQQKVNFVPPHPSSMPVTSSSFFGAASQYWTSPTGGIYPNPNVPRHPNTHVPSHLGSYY
# In short: (§1)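 A tag-only sample was pooled with DNA-barcoded human transcription factors that had been expressed in yeast as GST fusions and captured on glutathione beads. The pools were incubated for 30 min at room temperature with 200 nmole of a random double-stranded 16-mer DNA library in Tris/NaCl/DTT/glycerol buffer, then washed, crosslinked with 0.1% formaldehyde, proximity-ligated (BsaI/T4 ligase, 1 h, 37 °C), PCR-amplified and sequenced on an Illumina NextSeq500. Binding signal is each hexamer's read frequency for a factor divided by its frequency for the tag-only sample.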
# ELK1 = biological target: T2, ELK1 (Homo sapiens, UniProt P19419 1-428); conditions: protein: recombinant; tags: N-terminal GST; dsDNA, one strand shown
# T2 sequence: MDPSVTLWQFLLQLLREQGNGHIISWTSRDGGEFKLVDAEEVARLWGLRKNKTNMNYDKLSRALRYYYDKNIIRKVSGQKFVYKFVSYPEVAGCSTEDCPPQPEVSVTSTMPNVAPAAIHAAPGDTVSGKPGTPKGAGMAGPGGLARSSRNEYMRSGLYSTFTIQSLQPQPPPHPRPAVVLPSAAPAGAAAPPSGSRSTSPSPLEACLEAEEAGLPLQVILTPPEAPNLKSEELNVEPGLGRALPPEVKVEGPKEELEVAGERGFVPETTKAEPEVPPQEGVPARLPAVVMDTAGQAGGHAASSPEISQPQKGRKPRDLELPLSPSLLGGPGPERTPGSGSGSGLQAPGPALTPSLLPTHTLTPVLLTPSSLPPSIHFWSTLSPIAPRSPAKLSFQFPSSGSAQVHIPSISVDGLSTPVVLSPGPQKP
# In short: as §1
# GABPA = biological target: T3, GABPA (Homo sapiens, UniProt Q06546 1-454); conditions: protein: recombinant; tags: N-terminal GST; dsDNA, one strand shown
# T3 sequence: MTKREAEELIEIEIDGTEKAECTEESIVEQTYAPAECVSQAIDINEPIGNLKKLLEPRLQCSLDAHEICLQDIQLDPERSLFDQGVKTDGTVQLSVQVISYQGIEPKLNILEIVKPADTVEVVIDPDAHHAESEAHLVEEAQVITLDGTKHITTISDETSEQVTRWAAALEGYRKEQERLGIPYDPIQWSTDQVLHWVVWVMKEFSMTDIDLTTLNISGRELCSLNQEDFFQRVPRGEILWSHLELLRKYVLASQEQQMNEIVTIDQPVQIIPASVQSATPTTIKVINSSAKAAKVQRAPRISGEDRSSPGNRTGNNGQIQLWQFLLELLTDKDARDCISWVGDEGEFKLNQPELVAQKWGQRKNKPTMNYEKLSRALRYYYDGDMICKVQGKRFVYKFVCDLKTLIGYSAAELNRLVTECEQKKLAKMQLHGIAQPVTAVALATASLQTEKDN
# In short: as §1
# ERG = biological target: T4, ERG (Homo sapiens, UniProt P11308 1-479); conditions: protein: recombinant; tags: N-terminal GST; dsDNA, one strand shown
# T4 sequence: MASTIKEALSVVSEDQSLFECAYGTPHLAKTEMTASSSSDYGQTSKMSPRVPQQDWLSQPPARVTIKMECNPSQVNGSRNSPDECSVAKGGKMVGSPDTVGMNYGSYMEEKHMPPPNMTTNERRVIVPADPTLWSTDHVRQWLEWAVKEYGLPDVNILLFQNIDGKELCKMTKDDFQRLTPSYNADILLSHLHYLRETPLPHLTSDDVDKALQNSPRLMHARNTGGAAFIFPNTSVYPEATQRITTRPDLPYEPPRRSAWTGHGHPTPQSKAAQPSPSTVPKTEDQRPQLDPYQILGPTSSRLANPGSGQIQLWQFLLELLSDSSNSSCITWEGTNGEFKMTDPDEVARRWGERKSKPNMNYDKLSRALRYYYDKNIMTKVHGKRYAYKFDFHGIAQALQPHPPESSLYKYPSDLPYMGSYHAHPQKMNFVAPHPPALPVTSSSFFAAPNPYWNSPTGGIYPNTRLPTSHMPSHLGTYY
# In short: as §1
# ELF1 = ELF1 (Homo sapiens, UniProt P32519 1-619); conditions: protein: recombinant; tags: N-terminal GST; dsDNA, one strand shown
# In short: as §1
# EHF = biological target: T5, EHF (Homo sapiens, UniProt Q9NZC4 1-300); conditions: protein: recombinant; tags: N-terminal GST; dsDNA, one strand shown
# T5 sequence: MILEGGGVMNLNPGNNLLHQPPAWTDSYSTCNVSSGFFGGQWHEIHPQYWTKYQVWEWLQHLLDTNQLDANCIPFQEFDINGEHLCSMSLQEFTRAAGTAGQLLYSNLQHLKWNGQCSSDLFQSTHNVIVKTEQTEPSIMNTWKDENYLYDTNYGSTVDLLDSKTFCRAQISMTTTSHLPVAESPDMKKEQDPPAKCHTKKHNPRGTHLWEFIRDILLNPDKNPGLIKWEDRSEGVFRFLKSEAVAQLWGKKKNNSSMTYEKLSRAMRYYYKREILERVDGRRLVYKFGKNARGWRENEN
# In short: as §1
# SPI1 = SPI1 (Homo sapiens, UniProt P17947 1-270); conditions: protein: recombinant; tags: N-terminal GST; dsDNA, one strand shown
# In short: as §1
# SPIB = SPIB (Homo sapiens, UniProt Q01892 1-262); conditions: protein: recombinant; tags: N-terminal GST; dsDNA, one strand shown
# In short: as §1
# ELK3 = biological target: T6, ELK3 (Homo sapiens, UniProt P41970 1-407); conditions: protein: recombinant; tags: N-terminal GST; dsDNA, one strand shown
# T6 sequence: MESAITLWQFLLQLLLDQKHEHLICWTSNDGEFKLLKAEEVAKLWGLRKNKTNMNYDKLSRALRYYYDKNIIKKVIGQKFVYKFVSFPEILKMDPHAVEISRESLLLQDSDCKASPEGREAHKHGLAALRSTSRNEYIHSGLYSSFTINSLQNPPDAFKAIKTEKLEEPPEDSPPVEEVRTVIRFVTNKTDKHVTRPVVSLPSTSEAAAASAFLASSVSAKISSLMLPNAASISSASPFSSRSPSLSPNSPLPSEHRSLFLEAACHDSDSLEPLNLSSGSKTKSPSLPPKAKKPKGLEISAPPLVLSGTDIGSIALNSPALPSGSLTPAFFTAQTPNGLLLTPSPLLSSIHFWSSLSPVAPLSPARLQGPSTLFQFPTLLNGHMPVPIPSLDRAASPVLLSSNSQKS
# In short: as §1
# FEV = biological target: T7, FEV (Homo sapiens, UniProt Q99581 1-238); conditions: protein: recombinant; tags: N-terminal GST; dsDNA, one strand shown
# T7 sequence: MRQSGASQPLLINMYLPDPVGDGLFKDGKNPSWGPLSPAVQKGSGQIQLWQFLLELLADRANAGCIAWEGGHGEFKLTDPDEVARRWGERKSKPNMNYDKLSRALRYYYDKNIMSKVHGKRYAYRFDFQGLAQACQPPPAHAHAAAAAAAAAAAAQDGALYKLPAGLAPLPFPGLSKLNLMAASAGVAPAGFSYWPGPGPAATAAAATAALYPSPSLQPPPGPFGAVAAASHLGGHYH
# In short: as §1
# ETV5 = ETV5 (Homo sapiens, UniProt P41161 1-510); conditions: protein: recombinant; tags: N-terminal GST; dsDNA, one strand shown
# In short: as §1
# HSF1 = HSF1 (Homo sapiens, UniProt Q00613 1-529); conditions: protein: recombinant; tags: N-terminal GST; chain copies: 3; dsDNA, one strand shown
# In short: as §1
# SPIC = biological target: T8, SPIC (Homo sapiens, UniProt Q8N5J4 1-248); conditions: protein: recombinant; tags: N-terminal GST; dsDNA, one strand shown
# T8 sequence: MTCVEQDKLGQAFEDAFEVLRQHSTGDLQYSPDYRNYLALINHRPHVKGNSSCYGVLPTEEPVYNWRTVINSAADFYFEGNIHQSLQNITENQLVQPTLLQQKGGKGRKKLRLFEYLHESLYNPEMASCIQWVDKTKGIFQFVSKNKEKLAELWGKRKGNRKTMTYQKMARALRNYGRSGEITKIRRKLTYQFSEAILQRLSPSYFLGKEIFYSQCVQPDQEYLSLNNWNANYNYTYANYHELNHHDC
# In short: as §1
# ELF4 = ELF4 (Homo sapiens, UniProt Q99607 1-663); conditions: protein: recombinant; tags: N-terminal GST; dsDNA, one strand shown
# In short: as §1
# ELK4 = biological target: T9, ELK4 (Homo sapiens, UniProt P28324-2 1-405); conditions: protein: recombinant; tags: N-terminal GST; dsDNA, one strand shown
# T9 sequence: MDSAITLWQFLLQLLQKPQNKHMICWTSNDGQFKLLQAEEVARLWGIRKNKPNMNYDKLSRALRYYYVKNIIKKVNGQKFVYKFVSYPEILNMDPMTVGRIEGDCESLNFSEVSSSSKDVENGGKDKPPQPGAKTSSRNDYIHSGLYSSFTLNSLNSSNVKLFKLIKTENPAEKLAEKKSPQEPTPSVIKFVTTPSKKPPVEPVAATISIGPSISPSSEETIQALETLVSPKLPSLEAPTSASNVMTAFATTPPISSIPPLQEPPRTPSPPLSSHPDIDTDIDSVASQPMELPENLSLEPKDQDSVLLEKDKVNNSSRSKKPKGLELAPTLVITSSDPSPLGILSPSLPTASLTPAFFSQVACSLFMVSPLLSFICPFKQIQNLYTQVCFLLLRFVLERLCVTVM
# In short: as §1
# ETV2 = biological target: T10, ETV2 (Homo sapiens, UniProt O00321 1-342); conditions: protein: recombinant; tags: N-terminal GST; dsDNA, one strand shown
# T10 sequence: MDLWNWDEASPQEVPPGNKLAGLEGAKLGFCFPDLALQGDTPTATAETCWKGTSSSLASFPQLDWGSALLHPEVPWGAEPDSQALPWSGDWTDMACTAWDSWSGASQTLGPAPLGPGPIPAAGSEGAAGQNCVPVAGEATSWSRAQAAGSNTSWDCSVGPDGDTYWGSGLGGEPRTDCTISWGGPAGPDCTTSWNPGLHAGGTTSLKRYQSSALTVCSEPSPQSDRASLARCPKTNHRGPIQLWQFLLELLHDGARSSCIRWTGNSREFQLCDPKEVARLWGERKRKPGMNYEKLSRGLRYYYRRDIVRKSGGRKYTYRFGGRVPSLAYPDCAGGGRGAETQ
# In short: as §1
# ELF3 = biological target: T11, ELF3 (Homo sapiens, UniProt P78545 1-371); conditions: protein: recombinant; tags: N-terminal GST; dsDNA, one strand shown
# T11 sequence: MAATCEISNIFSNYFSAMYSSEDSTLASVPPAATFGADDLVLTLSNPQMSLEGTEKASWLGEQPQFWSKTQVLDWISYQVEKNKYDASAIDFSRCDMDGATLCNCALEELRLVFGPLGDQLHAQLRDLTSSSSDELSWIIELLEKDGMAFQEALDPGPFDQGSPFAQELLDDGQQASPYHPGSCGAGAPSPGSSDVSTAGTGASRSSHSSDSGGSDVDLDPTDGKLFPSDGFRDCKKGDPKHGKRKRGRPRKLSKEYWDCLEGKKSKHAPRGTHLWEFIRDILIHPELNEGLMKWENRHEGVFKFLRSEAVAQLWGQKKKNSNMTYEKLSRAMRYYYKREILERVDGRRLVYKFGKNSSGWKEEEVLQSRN
# In short: as §1
# CRX = CRX (Homo sapiens, UniProt O43186 1-299); conditions: protein: recombinant; tags: N-terminal GST; dsDNA, one strand shown
# In short: as §1
# ETV1 = ETV1 (Homo sapiens, UniProt P50549 1-477); conditions: protein: recombinant; tags: N-terminal GST; dsDNA, one strand shown
# In short: as §1
# ETV1, sequence (P50549 whole entry): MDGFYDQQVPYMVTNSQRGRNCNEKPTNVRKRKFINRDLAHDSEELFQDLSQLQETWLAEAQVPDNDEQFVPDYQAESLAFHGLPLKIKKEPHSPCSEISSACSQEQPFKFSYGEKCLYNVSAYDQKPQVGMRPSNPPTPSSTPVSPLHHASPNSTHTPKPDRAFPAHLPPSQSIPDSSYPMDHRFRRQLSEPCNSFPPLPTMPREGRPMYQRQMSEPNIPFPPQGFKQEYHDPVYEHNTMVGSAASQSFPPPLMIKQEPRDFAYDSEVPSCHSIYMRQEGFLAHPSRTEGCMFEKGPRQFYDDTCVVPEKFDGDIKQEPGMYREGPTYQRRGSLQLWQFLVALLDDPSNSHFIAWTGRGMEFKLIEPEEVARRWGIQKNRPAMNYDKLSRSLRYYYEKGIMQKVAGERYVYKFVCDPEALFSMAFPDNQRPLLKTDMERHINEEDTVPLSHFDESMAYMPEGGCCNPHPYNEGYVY
# ELF1, sequence (P32519 whole entry): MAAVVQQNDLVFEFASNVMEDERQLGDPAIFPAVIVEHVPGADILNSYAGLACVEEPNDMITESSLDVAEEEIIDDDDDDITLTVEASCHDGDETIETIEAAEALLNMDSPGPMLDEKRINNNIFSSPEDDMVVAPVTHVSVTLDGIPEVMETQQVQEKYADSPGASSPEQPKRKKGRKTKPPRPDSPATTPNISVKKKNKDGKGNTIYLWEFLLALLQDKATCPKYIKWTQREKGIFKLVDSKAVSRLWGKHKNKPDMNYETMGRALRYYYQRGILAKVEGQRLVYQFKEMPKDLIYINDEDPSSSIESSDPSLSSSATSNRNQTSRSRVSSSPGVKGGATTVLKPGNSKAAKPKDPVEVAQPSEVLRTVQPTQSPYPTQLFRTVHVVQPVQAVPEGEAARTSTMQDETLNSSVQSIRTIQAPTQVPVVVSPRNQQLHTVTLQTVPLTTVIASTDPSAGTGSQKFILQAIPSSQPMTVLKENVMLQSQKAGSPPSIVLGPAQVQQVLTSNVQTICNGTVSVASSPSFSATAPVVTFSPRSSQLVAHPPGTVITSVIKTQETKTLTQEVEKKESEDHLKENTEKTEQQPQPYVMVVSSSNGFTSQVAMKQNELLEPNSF
# SPIB, sequence (Q01892 whole entry): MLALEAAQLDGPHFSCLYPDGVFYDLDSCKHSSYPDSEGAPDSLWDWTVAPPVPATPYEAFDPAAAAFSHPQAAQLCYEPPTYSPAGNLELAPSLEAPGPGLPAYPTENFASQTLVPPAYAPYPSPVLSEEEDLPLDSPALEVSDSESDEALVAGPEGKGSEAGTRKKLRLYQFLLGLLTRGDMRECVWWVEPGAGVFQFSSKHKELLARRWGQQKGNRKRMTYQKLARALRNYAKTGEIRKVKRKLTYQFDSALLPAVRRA
# CRX, sequence (O43186 whole entry): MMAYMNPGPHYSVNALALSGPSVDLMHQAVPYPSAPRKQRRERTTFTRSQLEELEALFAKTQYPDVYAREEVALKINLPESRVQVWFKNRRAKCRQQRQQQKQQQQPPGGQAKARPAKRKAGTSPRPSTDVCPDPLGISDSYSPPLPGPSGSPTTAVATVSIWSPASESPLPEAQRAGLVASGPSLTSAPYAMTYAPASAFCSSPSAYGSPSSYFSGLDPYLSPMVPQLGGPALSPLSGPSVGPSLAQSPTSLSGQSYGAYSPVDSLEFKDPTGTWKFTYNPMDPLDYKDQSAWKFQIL
# ETV5, sequence (P41161 whole entry): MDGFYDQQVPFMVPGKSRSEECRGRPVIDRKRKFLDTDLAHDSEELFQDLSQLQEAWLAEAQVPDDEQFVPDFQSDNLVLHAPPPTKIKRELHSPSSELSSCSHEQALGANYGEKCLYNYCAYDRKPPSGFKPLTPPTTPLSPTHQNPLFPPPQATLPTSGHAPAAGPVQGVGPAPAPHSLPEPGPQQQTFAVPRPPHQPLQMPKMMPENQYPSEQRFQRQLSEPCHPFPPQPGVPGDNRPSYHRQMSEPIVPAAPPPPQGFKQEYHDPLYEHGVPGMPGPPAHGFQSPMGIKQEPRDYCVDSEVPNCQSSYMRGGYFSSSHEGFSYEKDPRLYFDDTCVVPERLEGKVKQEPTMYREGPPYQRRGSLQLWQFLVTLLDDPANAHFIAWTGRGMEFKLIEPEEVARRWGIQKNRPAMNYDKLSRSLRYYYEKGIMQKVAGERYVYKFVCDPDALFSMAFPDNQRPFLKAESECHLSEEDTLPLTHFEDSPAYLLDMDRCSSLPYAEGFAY
# HSF1, sequence (Q00613 whole entry): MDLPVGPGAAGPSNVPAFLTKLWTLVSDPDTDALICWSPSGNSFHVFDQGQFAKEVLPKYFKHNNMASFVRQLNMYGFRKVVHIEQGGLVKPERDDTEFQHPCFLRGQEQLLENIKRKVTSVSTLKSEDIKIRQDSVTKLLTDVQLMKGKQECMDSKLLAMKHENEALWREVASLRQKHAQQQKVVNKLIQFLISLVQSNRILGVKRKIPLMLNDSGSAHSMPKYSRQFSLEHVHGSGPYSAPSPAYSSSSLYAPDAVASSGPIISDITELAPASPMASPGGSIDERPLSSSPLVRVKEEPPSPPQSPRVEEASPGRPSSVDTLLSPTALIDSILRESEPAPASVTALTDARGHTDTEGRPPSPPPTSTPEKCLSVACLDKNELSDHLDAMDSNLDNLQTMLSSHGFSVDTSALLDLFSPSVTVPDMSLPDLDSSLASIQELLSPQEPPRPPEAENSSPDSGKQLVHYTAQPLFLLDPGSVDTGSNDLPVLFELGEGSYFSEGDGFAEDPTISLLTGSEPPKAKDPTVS
# ELF4, sequence (Q99607 whole entry): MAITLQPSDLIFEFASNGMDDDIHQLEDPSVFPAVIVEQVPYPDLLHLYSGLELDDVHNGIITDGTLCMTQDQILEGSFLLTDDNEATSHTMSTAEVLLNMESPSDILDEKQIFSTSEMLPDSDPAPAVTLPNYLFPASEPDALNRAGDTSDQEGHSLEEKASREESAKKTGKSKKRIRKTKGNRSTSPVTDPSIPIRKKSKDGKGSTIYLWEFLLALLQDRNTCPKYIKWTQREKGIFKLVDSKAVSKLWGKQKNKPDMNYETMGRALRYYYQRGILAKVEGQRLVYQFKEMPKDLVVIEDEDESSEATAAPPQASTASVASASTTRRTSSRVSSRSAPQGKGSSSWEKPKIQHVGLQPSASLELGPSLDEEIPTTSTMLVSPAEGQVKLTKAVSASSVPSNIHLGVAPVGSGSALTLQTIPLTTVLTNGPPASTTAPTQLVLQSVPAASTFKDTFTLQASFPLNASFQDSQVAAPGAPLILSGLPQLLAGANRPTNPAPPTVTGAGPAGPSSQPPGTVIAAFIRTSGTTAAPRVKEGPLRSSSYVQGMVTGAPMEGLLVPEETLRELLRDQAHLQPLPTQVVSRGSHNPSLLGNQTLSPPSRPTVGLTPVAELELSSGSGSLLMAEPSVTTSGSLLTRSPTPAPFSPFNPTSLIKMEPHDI
sequence,measurement,setting,value
GCTCAT,binding signal,FLI1,"1.23 fold enrichment (6-mer frequency, TF over GST control)"
same,binding signal,ELK1,"1.29 fold enrichment (6-mer frequency, TF over GST control)"
same,binding signal,GABPA,"1.23 fold enrichment (6-mer frequency, TF over GST control)"
same,binding signal,ERG,"1.32 fold enrichment (6-mer frequency, TF over GST control)"
same,binding signal,ELF1,"1.36 fold enrichment (6-mer frequency, TF over GST control)"
same,binding signal,EHF,"1.26 fold enrichment (6-mer frequency, TF over GST control)"
same,binding signal,SPI1,"1.21 fold enrichment (6-mer frequency, TF over GST control)"
same,binding signal,SPIB,"1.31 fold enrichment (6-mer frequency, TF over GST control)"
same,binding signal,ELK3,"1.16 fold enrichment (6-mer frequency, TF over GST control)"
same,binding signal,FEV,"1.2 fold enrichment (6-mer frequency, TF over GST control)"
same,binding signal,ETV5,"1.19 fold enrichment (6-mer frequency, TF over GST control)"
same,binding signal,HSF1,"1.15 fold enrichment (6-mer frequency, TF over GST control)"
same,binding signal,SPIC,"1.32 fold enrichment (6-mer frequency, TF over GST control)"
same,binding signal,ELF4,"1.18 fold enrichment (6-mer frequency, TF over GST control)"
same,binding signal,ELK4,"1.3 fold enrichment (6-mer frequency, TF over GST control)"
same,binding signal,ETV2,"1.39 fold enrichment (6-mer frequency, TF over GST control)"
same,binding signal,ELF3,"1.34 fold enrichment (6-mer frequency, TF over GST control)"
same,binding signal,CRX,"1.35 fold enrichment (6-mer frequency, TF over GST control)"
same,binding signal,ETV1,"1.22 fold enrichment (6-mer frequency, TF over GST control)"
